Experimental data from PubChem BioAssay (Tox21).
“And” between values parts separate entries of the source, which are not always exact repeats. Identical values can stand only once. Results filed as inconclusive are left out. Where a structure was tested more than once in an assay, its records may differ in their call. The source made the active and inactive calls. Unless noted, the call rests on the fitted dose curve.

Tests used:
[1] = Nuclear factor erythroid 2-related factor 2/antioxidant responsive element (Nrf2/ARE) small molecule agonists: qHTS cell viability counter screen in human keratinocytes (AID 1919968; active means well fitted curve in the direction sought with a large enough effect in the repeat runs; an effect the other way counts as inactive or inconclusive; further: nearly all actives have a fitted effect of over 55% in size; further: potency means the concentration at half of the fitted maximal effect)
Procedure, shortened: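 Viability counter-screen: KeratinoSens reporter cells, DMSO-delivered compounds, 23 h at 37 C, CellTiter-Fluor fluorescence.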

[2] = Nuclear factor erythroid 2-related factor 2/antioxidant responsive element (Nrf2/ARE) small molecule agonists: luciferase reporter gene qHTS assay in human keratinocytes (AID 1919969); further: nearly all actives have a fitted effect of over 35% in size; further: potency means the concentration at half of the fitted maximal effect
[3] = target: Gonadotropin-releasing hormone receptor (Homo sapiens) (UniProt P30968); assay: Human gonadotropin-releasing hormone receptor (GnRHR) small molecule agonists, calcium flux assay in GnRHR-HEK293 cells (AID 1920063); further: nearly all actives have a fitted effect of over 35% in size; further: potency means the concentration at half of the fitted maximal effect
Gonadotropin-releasing hormone receptor (Homo sapiens), sequence (P30968 whole entry, looked up): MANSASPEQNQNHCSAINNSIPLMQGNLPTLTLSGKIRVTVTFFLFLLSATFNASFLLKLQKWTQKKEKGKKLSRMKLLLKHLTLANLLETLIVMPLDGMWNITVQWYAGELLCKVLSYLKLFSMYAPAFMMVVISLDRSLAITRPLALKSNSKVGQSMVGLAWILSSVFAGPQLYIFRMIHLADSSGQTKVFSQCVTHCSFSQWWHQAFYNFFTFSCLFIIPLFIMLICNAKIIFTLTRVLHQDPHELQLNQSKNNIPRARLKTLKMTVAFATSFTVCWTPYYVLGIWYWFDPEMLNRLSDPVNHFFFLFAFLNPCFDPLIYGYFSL
Procedure, shortened: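 Tox21-format agonist screen using human GnRHR-expressing HEK293 cells and a fluorescent calcium dye; kinetic 3-min fluorescence reading after compound addition, 15-point concentration series run in triplicate.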

[4] = target: KiSS-1 receptor (Homo sapiens) (UniProt Q969F8); assay: Human kisspeptin (KISS1R) small molecule agonists, calcium flux assay in KISS1R-HEK293 cells (AID 1920064; active means well fitted curve in the direction sought with a large enough effect in the repeat runs; an effect the other way counts as inactive or inconclusive)
KiSS-1 receptor (Homo sapiens), sequence (Q969F8 whole entry, looked up): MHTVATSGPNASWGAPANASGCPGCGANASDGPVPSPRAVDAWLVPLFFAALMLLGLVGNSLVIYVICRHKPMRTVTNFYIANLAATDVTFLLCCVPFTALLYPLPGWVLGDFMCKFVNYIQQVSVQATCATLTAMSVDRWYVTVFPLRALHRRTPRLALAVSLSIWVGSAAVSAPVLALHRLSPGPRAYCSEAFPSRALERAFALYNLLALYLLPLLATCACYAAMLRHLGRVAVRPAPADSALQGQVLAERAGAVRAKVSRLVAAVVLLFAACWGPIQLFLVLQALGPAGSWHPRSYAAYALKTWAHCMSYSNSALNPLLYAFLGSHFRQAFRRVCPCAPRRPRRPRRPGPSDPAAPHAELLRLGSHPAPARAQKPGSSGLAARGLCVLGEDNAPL
Procedure, shortened: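 Intracellular calcium mobilization in KISS1R-HEK293 cells was recorded by fluorescence (Ex/Em 480/540) for 3 min following compound addition to cells pre-loaded 1 h with calcium dye.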

[5] = p53 small molecule agonists, cell-based qHTS assay with human liver microsomes: qHTS cell viability counter screen (AID 1963579); further: nearly all actives have a fitted effect of over 45% in size; further: potency means the concentration at half of the fitted maximal effect
Procedure, shortened: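 Cytotoxicity counter screen: p53RE-bla, 4,000 cells/well; 5 h settle, 37 C/5% CO2; cpd + HLM 0.5 mg/mL + NADPH 0.5 mg/mL (final); 16 h, 37 C; CellTiter-Glo, 30 min RT, luminescence.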

[6] = p53 small molecule agonists, cell-based qHTS assay with rat liver microsomes: qHTS cell viability counter screen (AID 1963580); further: nearly all actives have a fitted effect of over 45% in size; further: potency means the concentration at half of the fitted maximal effect
Procedure, shortened: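 p53RE-bla HCT-116 cells (4,000/well) rested 5 h at 37 C, then given Tox21 compounds in DMSO with rat liver microsomes (0.5 mg/mL final) plus NADPH (0.5 mg/mL final) for 16 h at 37 C. Viability read by CellTiter-Glo luminescence after 30 min at room temperature.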

[7] = p53 small molecule agonists, cell-based qHTS assay: qHTS cell viability counter screen (AID 1963581); further: nearly all actives have a fitted effect of over 45% in size; further: potency means the concentration at half of the fitted maximal effect
Procedure, shortened: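 Compounds are pinned onto HCT-116 p53RE-bla cells and left 16 h at 37 C. Following the reporter FRET read, ATP is quantified by CellTiter-Glo luminescence after 30 min at room temperature.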

[8] = target: 5-hydroxytryptamine receptor 2A (Homo sapiens) (UniProt P28223); assay: 5-hydroxytryptamine receptor 2A (HTR2A) small molecule antagonists, cell-based qHTS assay (AID 1963586); further: nearly all actives have a fitted effect of over 45% in size; further: potency means the concentration at half of the fitted maximal effect
5-hydroxytryptamine receptor 2A (Homo sapiens), sequence (P28223 whole entry, looked up): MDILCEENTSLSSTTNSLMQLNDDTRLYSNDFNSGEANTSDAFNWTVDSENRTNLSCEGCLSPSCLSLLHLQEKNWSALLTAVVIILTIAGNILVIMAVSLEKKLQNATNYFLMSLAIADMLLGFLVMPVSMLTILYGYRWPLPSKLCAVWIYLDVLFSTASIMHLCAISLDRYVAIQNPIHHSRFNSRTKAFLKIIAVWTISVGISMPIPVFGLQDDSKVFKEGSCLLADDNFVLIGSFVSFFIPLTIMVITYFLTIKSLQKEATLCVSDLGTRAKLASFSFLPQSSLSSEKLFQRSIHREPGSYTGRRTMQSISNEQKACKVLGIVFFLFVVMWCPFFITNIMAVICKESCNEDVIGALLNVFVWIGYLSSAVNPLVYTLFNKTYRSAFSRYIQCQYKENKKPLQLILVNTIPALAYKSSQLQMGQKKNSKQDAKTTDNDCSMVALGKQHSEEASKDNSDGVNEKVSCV
Procedure, shortened: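 Antagonist-mode intracellular calcium assay: DOI (4 nM) added after 5 min compound pre-incubation at room temperature to dye-loaded HTR2A-CHO cells. Fluorescence followed for 3 min, sampled every second.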

[9] = target: 5-hydroxytryptamine receptor 2A (Homo sapiens) (UniProt P28223); assay: 5-hydroxytryptamine receptor 2A (HTR2A) small molecule agonists, cell-based qHTS assay (AID 1963587); further: nearly all actives have a fitted effect of over 30% in size; further: potency means the concentration at half of the fitted maximal effect
Procedure, shortened: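 HTR2A-CHO cells, plated 18 h at 37 C/5% CO2, dye-loaded 1 h at 37 C; compounds in DMSO added by pin tool (agonist mode). Intracellular calcium flux read as kinetic fluorescence on FDSS over 2 min at 1 s intervals.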

[10] = target: Muscarinic acetylcholine receptor M1 (Homo sapiens) (UniProt P11229); assay: Cholinergic receptor muscarinic 1 (CHRM1) small molecule antagonists, cell-based qHTS assay (AID 1963588); further: nearly all actives have a fitted effect of over 40% in size; further: potency means the concentration at half of the fitted maximal effect
Muscarinic acetylcholine receptor M1 (Homo sapiens), sequence (P11229 whole entry, looked up): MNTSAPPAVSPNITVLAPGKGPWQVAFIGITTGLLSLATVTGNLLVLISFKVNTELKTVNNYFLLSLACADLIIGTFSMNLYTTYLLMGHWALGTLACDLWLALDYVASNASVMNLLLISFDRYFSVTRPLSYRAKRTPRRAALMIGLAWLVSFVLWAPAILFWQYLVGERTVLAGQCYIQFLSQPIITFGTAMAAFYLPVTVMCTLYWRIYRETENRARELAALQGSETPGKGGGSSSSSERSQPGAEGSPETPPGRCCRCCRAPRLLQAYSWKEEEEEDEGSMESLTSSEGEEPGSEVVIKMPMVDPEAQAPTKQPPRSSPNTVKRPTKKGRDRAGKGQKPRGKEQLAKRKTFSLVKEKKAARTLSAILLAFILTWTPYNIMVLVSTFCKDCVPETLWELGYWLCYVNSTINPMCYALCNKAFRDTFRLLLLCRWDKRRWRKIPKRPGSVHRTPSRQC
Procedure, shortened: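 CHRM1-CHO calcium-flux assay, antagonist mode. Cells were seeded 18 h, dye-loaded 1 h at 37 C and given compound for 5 min at RT, then acetylcholine was added at 50nM. FDSS fluorescence was read 3 min; 15 concentrations, three runs.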

[11] = target: Muscarinic acetylcholine receptor M1 (Homo sapiens) (UniProt P11229); assay: Cholinergic receptor muscarinic 1 (CHRM1) small molecule agonists, cell-based qHTS assay (AID 1963589); further: nearly all actives have a fitted effect of over 35% in size
Procedure, shortened: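 Stable CHRM1-CHO cells (human receptor) were incubated 18 h, dye-loaded for 1 h at 37 C and exposed to test compounds for agonist activity, with calcium-dependent fluorescence followed kinetically.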

[12] = target: Beta-2 adrenergic receptor (Homo sapiens) (UniProt P07550); assay: Adrenergic beta2 receptor (ADRB2) small molecule antagonists, cell-based qHTS assay (AID 1963592); further: series mostly up to about 92 µM; nearly all actives have a fitted effect of over 50% in size
Beta-2 adrenergic receptor (Homo sapiens), sequence (P07550 whole entry, looked up): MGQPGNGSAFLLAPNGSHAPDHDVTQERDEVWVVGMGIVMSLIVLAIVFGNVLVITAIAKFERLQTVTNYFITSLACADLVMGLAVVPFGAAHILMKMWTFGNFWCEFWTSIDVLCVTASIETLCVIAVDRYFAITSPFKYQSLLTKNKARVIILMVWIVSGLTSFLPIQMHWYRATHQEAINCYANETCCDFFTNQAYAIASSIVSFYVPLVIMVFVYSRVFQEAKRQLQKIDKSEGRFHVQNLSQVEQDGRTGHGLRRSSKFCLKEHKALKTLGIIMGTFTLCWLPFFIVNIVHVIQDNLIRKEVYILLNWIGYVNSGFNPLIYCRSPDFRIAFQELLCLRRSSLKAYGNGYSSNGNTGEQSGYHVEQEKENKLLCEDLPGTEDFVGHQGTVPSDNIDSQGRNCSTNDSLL
Procedure, shortened: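 Cells (CHO, stable ADRB2 overexpression) incubated 18-20hr at 37C; compounds added from DMSO; agonist mix (1nM isoproterenol, 100uM IBMX, 25uM Ro-20-1724) added; 0.5hr RT; d2-cAMP and anti-cAMP-cryptate added; 1hr RT; 665/615 nm read.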

[13] = target: Beta-2 adrenergic receptor (Homo sapiens) (UniProt P07550); assay: Adrenergic beta2 receptor (ADRB2) small molecule agonists, cell-based qHTS assay (AID 1963593);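 further: CHO cells stably overexpressing human ADRB2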
Procedure, shortened: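 CHO cells stably over-expressing ADRB2 were plated overnight at 37C, then dosed with compounds plus a stimulation mix containing 100uM IBMX and 25uM Ro-20-1724 for 0.5hr at room temperature. cAMP was measured by HTRF competition, 1hr.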

[14] = target: D(2) dopamine receptor (Homo sapiens) (UniProt P14416); assay: Dopamine D2 receptor (DRD2) small molecule agonists, cell-based qHTS assay (AID 1963594); further: nearly all actives have a fitted effect of over 35% in size
D(2) dopamine receptor (Homo sapiens), sequence (P14416 whole entry, looked up): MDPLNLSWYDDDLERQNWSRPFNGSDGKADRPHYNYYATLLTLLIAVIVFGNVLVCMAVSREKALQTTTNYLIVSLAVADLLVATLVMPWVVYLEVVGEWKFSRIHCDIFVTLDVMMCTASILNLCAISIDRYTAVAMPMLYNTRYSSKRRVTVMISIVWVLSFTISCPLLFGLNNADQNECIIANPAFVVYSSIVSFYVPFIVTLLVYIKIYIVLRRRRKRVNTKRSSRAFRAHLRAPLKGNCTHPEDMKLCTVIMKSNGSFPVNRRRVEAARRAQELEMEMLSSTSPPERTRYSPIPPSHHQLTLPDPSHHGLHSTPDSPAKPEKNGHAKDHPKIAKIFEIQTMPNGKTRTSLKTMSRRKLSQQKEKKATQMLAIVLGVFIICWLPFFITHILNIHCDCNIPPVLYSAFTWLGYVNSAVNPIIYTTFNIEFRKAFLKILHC
Procedure, shortened: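 HEK293 cells stably expressing DRD2 were cultured 24 h at 37 C, then given Ro20-1724 (0.1 mM final) and compounds for 10 min at room temperature. NKH477 (200nM) was then added for 30 min. cAMP was read by HTRF.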

[15] = target: D(2) dopamine receptor (Homo sapiens) (UniProt P14416); assay: Dopamine D2 receptor (DRD2) small molecule antagonists, cell-based qHTS assay (AID 1963595; active means well fitted inhibition curve with a large enough effect in the signal ratio in the repeat runs, with a control signal flat; the % refers to the signal ratio; further: potency means the concentration at half of the fitted maximal effect)
Procedure, shortened: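 Antagonist mode in DRD2-HEK293 cells: after compound addition with 0.1 mM Ro20-1724, cells received quinpirole (12 nM) and NKH477 (200 nM) for 30 min at room temperature; HTRF cAMP read after 1 h detection.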

[16] = cAMP Responsive Elements (CRE) small molecule agonists, cell-based qHTS assay (AID 1963590)
Procedure, shortened: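 FRET-based beta-lactamase readout (LiveBLAzer B/G, 2 h RT) quantified CRE activation in HEK 293T CRE-bla cells after 3 h treatment with DMSO-dissolved compounds.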

[17] = cAMP Responsive Elements (CRE) small molecule antagonists, cell-based qHTS assay (AID 1963591; active means well fitted inhibition curve with a large enough effect in the signal ratio in the repeat runs, not every such curve was filed as active; the % refers to the signal ratio)
Procedure, shortened: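 qHTS in CRE-bla HEK 293T cells: compound in DMSO, then 0.25 uM NKH477 (final), 3 h at 37 °C/5% CO2; beta-lactamase FRET read-out after 2 h substrate incubation.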

[18] = p53 small molecule agonists, cell-based qHTS assay with human liver microsomes (AID 1963577)
Procedure, shortened: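 Fluorescence of the beta-lactamase reporter in p53RE-bla cells, detected with LiveBLAzer substrate (2 h, room temperature, dark), served as the read-out after 16 h compound exposure at 37 C with human liver microsomes and NADPH, each 0.5 mg/mL final.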

[19] = p53 small molecule agonists, cell-based qHTS assay with rat liver microsomes (AID 1963578)
Procedure, shortened: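 Cells carrying a p53 response element–beta-lactamase reporter were plated and rested 5 h, then dosed with compound in DMSO plus rat liver microsomes and NADPH, each at 0.5 mg/mL final. After 16 h at 37 C, LiveBLAzer substrate was added for 2 h.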

[20] = p53 small molecule agonists, cell-based qHTS assay (AID 1963582; active means well fitted activation curve with a large enough effect in the signal ratio in the repeat runs, not every such curve was filed as active; the % refers to the signal ratio)
Procedure, shortened: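 Agonist activity was scored from beta-lactamase FRET fluorescence in p53RE-bla cells treated 16 h at 37 C with compounds in DMSO, substrate incubation being 2 h at room temperature.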

Measured: Potency

CCCCCCCCCCCCCC[P+](CCCC)(CCCC)CCCC
inactive: [2] | [3] | [4] | [11] | [12] | [13] | [14]
inactive and 9.42 µM (active): [10]
active: [1] 9.63 µM and 24.3 µM | [5] 45.5 µM and 20.4 µM | [6] 45.5 µM and 40.8 µM | [7] 20.3 µM and 25.7 µM | [8] 14.8 µM and 18.8 µM | [9] 21.8 µM and 54.9 µM | [15] 17.1 µM and 43.3 µM

C=CC(C)(O)CCC=C(C)C (stereo not drawn)
inactive: [1] | [2] | [3] | [4] | [5] | [6] | [7] | [8] | [9] | [11] | [16] | [17] | [12] | [14] | [15]

C=C[C@H]1CN2CC[C@H]1C[C@@H]2[C@@H](O)c1ccnc2ccc(OC)cc12
inactive: [1] | [2] | [3] | [4] | [5] | [6] | [7] | [8] | [10] | [11] | [16] | [17] | [12] | [13] | [15]

CC(=O)[C@H]1CC[C@H]2[C@@H]3CCC4=CC(=O)CC[C@]4(C)[C@H]3CC[C@]12C
inactive: [1] | [2] | [3] | [4] | [5] | [6] | [7] | [12] | [14] | [15]

CC/C=C\C/C=C\C/C=C\CCCCCCCC(=O)O
active: [2] 60.6 µM and 54.5 µM
inactive: [1] | [3] | [4] | [6] | [7] | [8] | [9] | [10] | [11] | [12] | [13] | [14] | [15]
inactive and 20.4 µM (active): [5]

OC[C@H]1O[C@@H]2O[C@H]3[C@H](O)[C@@H](O)[C@@H](O[C@H]4[C@H](O)[C@@H](O)[C@@H](O[C@H]5[C@H](O)[C@@H](O)[C@@H](O[C@H]6[C@H](O)[C@@H](O)[C@@H](O[C@H]7[C@H](O)[C@@H](O)[C@@H](O[C@H]1[C@H](O)[C@H]2O)O[C@@H]7CO)O[C@@H]6CO)O[C@@H]5CO)O[C@@H]4CO)O[C@@H]3CO
inactive: [1] | [2] | [3] | [4] | [5] | [6] | [7] | [16] | [17] | [12] | [13] | [14] | [15]

CCCCC(CC)COP(=O)(O)OCC(CC)CCCC (stereo not drawn)
active: [1] 54.6 µM and 54.5 µM | [5] 36.4 µM and 20.4 µM | [7] 20.5 µM and 25.7 µM
inactive: [2] | [3] | [4] | [8] | [9] | [10] | [11] | [17] | [15]

CCC(=O)c1ccc(O)cc1
inactive: [1] | [2] | [3] | [4] | [18] | [19] | [5] | [6] | [7] | [20] | [8] | [9] | [10] | [11] | [16] | [17] | [12] | [13] | [14] | [15]

O=S(=O)(O)c1ccc(N=Nc2c(O)ccc3cc(S(=O)(=O)O)ccc23)cc1
active: [1] 30.8 µM
inactive: [2] | [3] | [4] | [5] | [7] | [8] | [9] | [10] | [11] | [16] | [17]

O=C(c1ccccc1)c1ccccc1O
inactive: [1] | [2] | [3] | [4] | [6] | [7] | [8] | [10] | [11] | [12] | [14] | [15]

CC(=O)CC(=O)Nc1ccccc1
inactive: [1] | [2] | [3] | [4] | [5] | [7] | [8] | [9] | [10] | [11] | [17] | [12] | [14] | [15]

CN1N=C(C(N)=O)CCC1=O
inactive: [1] | [2] | [3] | [4] | [18] | [19] | [5] | [6] | [7] | [20] | [8] | [9] | [10] | [11] | [16] | [17] | [12] | [13] | [14] | [15]

CCC(=O)OCc1ccc(OC)cc1
inactive: [1] | [2] | [3] | [4] | [18] | [19] | [5] | [6] | [7] | [20] | [8] | [9] | [10] | [11] | [16] | [17] | [12] | [13] | [14] | [15]

C#C[C@]1(O)CC[C@H]2[C@@H]3CCC4=CC(=O)CC[C@@H]4[C@H]3CC[C@@]21C
inactive: [1] | [2] | [3] | [4] | [17] | [12] | [13] | [14] | [15]

Cc1cc(OCCOCC[N+](C)(C)Cc2ccccc2)ccc1C(C)(C)CC(C)(C)C
36.1 µM (active) and inactive: [5]
inactive: [2] | [4] | [6] | [12] | [13] | [14]
active: [1] 21.6 µM and 7.5 µM | [3] 38.7 µM | [10] 2.96 µM and 2.59 µM | [15] 38.3 µM
